# Compounds without any hit were thinned out: in the full panel of roughly 83,000, 20% have a hit.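 How to read the values: 0–100, growth inhibition (40 = 60% inhibited); 0, no net growth; -100 to 0, cell death (-40 = 40% of starting cells died; -100 = all dead).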 Values without a mark were called inactive. Calls of active or inactive are those of the source. The calls were made as follows: active = growth percent below 10; inactive = the rest.
# What was measured:
# Test in all cases: NCI-60 one-dose screen, 48 h (100 = growth as untreated, 0 = no growth, -100 = all killed)
# Conditions in all cases: 10 µM
# [1] = tested on: SR leukemia
# [2] = tested on: RPMI-8226 leukemia
# [3] = tested on: OVCAR-8 ovarian
# [4] = tested on: OVCAR-5 ovarian
# [5] = tested on: OVCAR-4 ovarian
# [6] = tested on: SK-OV-3 ovarian
# [7] = tested on: IGROV1 ovarian
# [8] = tested on: OVCAR-3 ovarian
# [9] = tested on: HS 578T breast
# [10] = tested on: NCI/ADR-RES ovarian
SMILES,growth [1],growth [2],growth [3],growth [4],growth [5],growth [6],growth [7],growth [8],growth [9] [%],growth [10]
O=C(O)c1ccc(-n2cc(CNc3ccc(Cl)cc3)c(-c3ccccc3)n2)cc1,69.1%,89.1%,98.9%,103%,88.3%,107%,92.1%,98.6%,85,91.6%
O=C1/C=C/[C@@H](O)[C@@H]2C[C@@H](O)C[C@H]2/C=C/CCC[C@H](CCc2ccc(C(F)(F)F)cc2)O1,1.16% (active),-8.16% (active),2.31% (active),13.6%,9.39% (active),12.5%,5.99% (active),-10.4% (active),27.8,3.21% (active)
O=C(CN(C1CCCCC1)C1CCCCC1)Nc1ccc(S(=O)(=O)c2ccc(NC(=O)CN(C3CCCCC3)C3CCCCC3)cc2)cc1,-51.4% (active),-66.9% (active),3.23% (active),-54.8% (active),-72.6% (active),76.6%,-52.3% (active),-85.2% (active),33.9,4.04% (active)
C[C@]12CCC3c4ccc(O)cc4C[C@@H](CCCCCCCCCS(=O)CCCC(F)(F)C(F)(F)F)C3C1CC[C@@H]2O (stereo not given in full),44.6%,62.5%,77.7%,84.5%,66.2%,103%,92.3%,88.4%,81.4,70.4%
CN1CCN(CCC(=O)Nc2cccc(-n3cc(-c4ccncc4)c(-c4ccc(Cl)c(O)c4)n3)c2)CC1,5.5% (active),19.9%,54.8%,67.7%,56%,46.2%,55.8%,14.4%,43.1,29.7%
C[C@@H](O)[C@H]1C(=O)N2C(C(=O)O)=C(SCCN=CN)C[C@H]12,-5.48% (active),-3.62% (active),-10.1% (active),3.52% (active),-2.15% (active),2.23% (active),-5.16% (active),-15% (active),24.3,-13.9% (active)
O=C(Nc1ccc(F)cc1)c1cc2ccccc2cc1O,43.2%,37.9%,82.7%,100%,57.8%,52.2%,68.4%,84.6%,87.9,75.9%
CC1=NN(C(=O)c2nn(-c3ccc(Cl)cc3)cc2O)C(=O)C1,-39.3% (active),13.7%,29.4%,63.5%,29.9%,34%,34.8%,-6.37% (active),31.8,31.6%
C=CCN(CC=C)C(=O)[C@H](CC)[C@@H]1CC[C@@H](C)[C@@H]([C@H](C)[C@@H](O)[C@@H](C)C(=O)[C@H](CC)C2O[C@]3(C=CC(=O)[C@]4(CC[C@@](C)([C@H]5CC[C@](O)(CC)[C@H](C)O5)O4)O3)[C@H](C)C[C@@H]2C)O1 (stereo not given in full),49.1%,-23% (active),32.4%,32.8%,42.7%,41%,43.5%,29.8%,33.9,16.8%
O=C(Nc1ccc(NS(=O)(=O)c2ccc(F)cc2)cc1)C12CC3CC(CC(C3)C1)C2,75.5%,89.3%,94.7%,97.1%,99%,92.5%,102%,98.6%,94.4,85.5%
CN1C(C(=O)Nc2ccccn2)=C(O)c2sc(Cl)cc2S1(=O)=O,96.1%,94.5%,95.9%,104%,106%,104%,99.6%,105%,98.5,95.4%
CCOC(=O)c1cc(C(=O)c2ccc(OC)c(OC)c2)n2ccncc12,78.5%,88.3%,94.9%,124%,104%,64.2%,102%,108%,102,96.9%
COc1cc2c(Nc3ccc(-c4ccc(N)cc4)cc3)ncnc2c(OC)c1OC,31.8%,39.5%,41.2%,40.1%,51.4%,36.1%,22.5%,41.4%,70.6,48.9%
N#Cc1c(-c2ccc(Cl)cc2)csc1NC(=O)Nc1ccc(Cl)c(C(F)(F)F)c1,-15.1% (active),1.61% (active),23%,60.2%,-26.4% (active),19.9%,22.1%,-19.7% (active),29.6,8.74% (active)
COc1ccc2nc(-c3ccc(Cl)cc3)cc(-c3nnc(SC/C(=N\O)c4ccccc4)n3-c3ccccc3)c2c1,67.1%,59.7%,82.3%,88.6%,84.5%,99.9%,105%,86.4%,92.8,88.2%
CCN(CC)CCNc1ccc(C)c2sc3cc(Cl)ccc3c(=O)c12,-30.4% (active),-4.34% (active),45.9%,64.3%,52.1%,64.2%,20.4%,59.1%,43.3,51.1%
CCOC(=O)c1cc(C(=O)c2cc(OC)c(OC)c(OC)c2)n2c1ccc1c3cccnc3ccc12,17.5%,61.8%,56.2%,91.9%,89.7%,78.1%,67.8%,61.5%,72.8,33.9%
O=C(O)c1cc([N+](=O)[O-])ccc1Oc1ccccc1,91%,97.8%,97%,101%,104%,106%,114%,105%,93.8,101%
CN(C)c1ncnc2c1nnn2C1OC(CO)C(O)C1O (stereo not given),31.3%,-4.55% (active),8.85% (active),26.8%,23.4%,4.66% (active),3.79% (active),-18.8% (active),19.8,15.3%
CC(=O)Nc1ccc(S(=O)(=O)c2ccnc3cc(Cl)ccc23)cc1,83.3%,72.1%,73.3%,100%,81.4%,88%,98.2%,76%,85.2,77.3%
Cc1ccc(-c2c3c(N)nc(-c4cccnc4)nc3nc3c2c(C)nn3-c2ccccc2)cc1,82.5%,81.2%,82%,90.8%,50.8%,66.2%,103%,104%,72,90.3%
C=C(NC(=O)C(=C)NC(=O)c1csc(C2=NC3c4csc(n4)C4NC(=O)c5csc(n5)C(C(C)(O)C(C)O)NC(=O)C5CSC(=N5)C(=CC)NC(=O)C(C(C)O)NC(=O)c5csc(n5)C3(CC2)NC(=O)C(C)NC(=O)C(=C)NC(=O)C(C)NC(=O)C(C(C)CC)NC2C=Cc3c(C(C)O)cc(nc3C2O)C(=O)OC4C)n1)C(N)=O (stereo not given),-7.28% (active),10.1%,20.4%,34%,33.1%,99.8%,64.6%,34%,42.5,86.3%
Clc1ccc2c(c1)C(N1CCNCC1)=Nc1ccccc1O2,3.72% (active),50%,73.2%,69%,41.1%,67%,48.1%,46.6%,60.7,62.8%
